# Bioassay records (PubChem)
# GPR151 ag = human GPR151 activation. actives 1% (n = 650,000). PathHunter beta-arrestin GPR151 cells, luminescence. activation, % at 11.2 µM. Q8TDV0. AID 1508602; in the data active means activation above about 4.9%;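 further: 0% = median of compound wells and 100% = cells with positive control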
# Target sequence (Q8TDV0 whole entry, looked up): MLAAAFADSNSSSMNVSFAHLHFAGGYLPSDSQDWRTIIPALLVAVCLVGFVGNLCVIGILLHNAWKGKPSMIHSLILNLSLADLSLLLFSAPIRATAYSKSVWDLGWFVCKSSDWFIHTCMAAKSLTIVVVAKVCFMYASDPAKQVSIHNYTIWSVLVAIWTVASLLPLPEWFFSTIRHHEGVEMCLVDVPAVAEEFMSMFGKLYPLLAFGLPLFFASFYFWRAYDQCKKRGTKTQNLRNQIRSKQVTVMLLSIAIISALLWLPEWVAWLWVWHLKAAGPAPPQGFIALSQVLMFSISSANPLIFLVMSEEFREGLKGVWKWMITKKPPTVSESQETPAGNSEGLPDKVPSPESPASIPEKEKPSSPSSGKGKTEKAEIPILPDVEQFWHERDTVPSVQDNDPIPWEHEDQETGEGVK
# FBW7 act = human FBW7 E3 ligase activation, primary screen. actives 0.13% (n = 650,000). AID 1259310. normalized activity (activation), % at 26.1 µM. AlphaScreen FBW7–phospho-cyclin E peptide binding, activator screen; in the data active means normalized activity above about 1.9%;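 further: purified mutant Fbw7 with reduced substrate affinity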
# MITF primary = blocks human microphthalmia-associated transcription factor | O75030 | AlphaScreen MITF homodimerization, bead proximity signal | inhibition, % at 2.6 µM | actives 0.91% (n = 650,000); in the data active means inhibition above about 50%;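 further: 0% = vehicle wells with protein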
# TEAD-YAP block = TEAD-YAP interaction inhibition. HEK-TIYL cells, TEAD-Gal4/YAP UAS-luciferase luminescence. inhibition, % at 9.12 µM. actives 1.4% (n = 640,000); in the data active means inhibition above about 32%;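 further: 0% = median of test compound wells and 100% = reference inhibitor wells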
# The depositor's hits bear a star. A selection: hits, their analogues and other compounds. The true share with any hit is near 3.5%.
SMILES,GPR151 ag,FBW7 act,MITF primary,TEAD-YAP block
CC(=O)Nc1ccc(Nc2nc(Nc3nccc4ccccc34)nc3c2ncn3C(C)C)cc1,0.9,-0.1,5.4,45.2*
N#CC1=C(SCC(=O)Nc2cc(Cl)cc(Cl)c2)NC(=O)CC1c1cccs1 (configuration not stated),-0.8,-0.1,-7.1,43.1*
COc1ccc2c(=O)c(-c3ccc(O)cc3)coc2c1,-2.0,-0.1,-7.4,80.8*
Nc1ncc(-c2cccc3ncccc23)nc1NCc1ccccc1,1.0,0.6,21.5,48.2*
Nc1nc(Nc2ccccc2)cc(-c2ccccc2)n1,-1.1,-0.1,5.1,2.4
COc1ccc(C)cc1NC(=O)CSc1nc2cc3c(cc2cc1C#N)OCCO3,-0.3,0.2,5.4,67.0*
COc1ccc(C(=O)N2CCN(c3ccc([N+](=O)[O-])cc3)CC2)cc1Cl,-0.3,-0.1,-9.6,20.1
CNC(=O)[C@@H]1C[C@@H](NCc2ccc(OC)c(C)c2C)CN1Cc1cccc(Cl)c1,0.0,0.1,5.4,3.2
CC(C)(C)OC(=O)N/N=C\c1cccc(/C=N/NC(=O)OC(C)(C)C)c1,-2.2,0.9,13.4,64.7*
CCCCn1c(C(CC)N(C)C)n[nH]c1=S (configuration not stated),0.7,0.1,19.4,-6.9
c1cnc2ccc(Nc3nc(Nc4ccc5c(c4)OCO5)c4ncn(-c5ccsc5)c4n3)cc2c1,1.1,8.5*,-9.6,44.6*
Clc1ccc(-c2c[n+]3c(n2-c2ccccc2)CCC3)cc1,0.0,-0.1,2.2,11.9
O=C(Nc1ccc(Cl)c(C(F)(F)F)c1)c1ccc(NC(=O)C2CCCO2)cc1 (configuration not stated),0.7,0.1,13.1,34.1*
O=C1N[C@@H](Cc2ccccc2)C(=O)N2CCN(Cc3nc(-c4ccc(F)cc4)cs3)C[C@H]12,-0.4,0.1,-16.4,6.7
Cc1cc(-n2c(SCC(=O)NCc3ccco3)nc3n[nH]c(C)c3c2=N)ccc1Cl,4.9,-0.1,0.8,2.0
COCCCNCCOCCOc1ccc(Cl)cc1C(C)(C)C,-0.7,0.0,4.5,-1.4
Cc1cc2[nH]c(=O)c(=O)[nH]c2cc1S(=O)(=O)CCC(=O)NC1CCCC1,0.2,0.0,-15.9,-1.7
COc1cc([N+](=O)[O-])c2ncccc2c1,-1.0,-2.2,69.8*,15.6
Oc1ccc(CCNc2nc(Nc3cnccn3)nc3nc[nH]c23)cc1,0.2,0.0,-4.5,39.0*
COC(=O)CCCN1C(=O)/C(=C\c2ccc3c(c2)OCO3)SC1=S,-0.9,0.3,8.8,59.2*
Nc1c2ccccc2nc2ccccc12 (tested in a mixture with another compound),-0.7,0.2,-2.1,71.0*
COc1cccc(/C=C2\NC(=S)NC2=O)c1O,-1.1,0.0,10.9,76.0*
N#C/C(=C/c1ccc(O)cc1)c1ccc(C#N)cc1,-2.6,-0.2,-7.3,44.8*
CC(C)C(=O)N/N=C1/CC2CCC1(C)C2(C)C (configuration not stated),-0.2,0.0,-1.1,17.2
CC1CCN(Cc2nnnn2CC(=O)NC(c2ccncc2)c2ccc(F)cc2)CC1 (configuration not stated),-0.6,-0.1,8.8,1.9
SMILES,GPR151 ag,FBW7 act,MITF primary,TEAD-YAP block
O=C1NC(=S)N/C1=C/c1ccc(-c2ccc3c(c2)C(=O)OC3)o1,-1.0,2.5*,-42.6,3.6
N#CCCN(CCC#N)S(=O)(=O)Cc1ccccc1,-0.7,0.1,9.4,0.8
c1ccc(Nc2nccn3c(-c4ccco4)cnc23)cc1,-2.9,0.4,2.0,44.0*
Cc1cccc(NC(=O)/C=N/OC(=O)Nc2cccc(Cl)c2)c1,0.1,0.0,4.3,-6.7
COc1cc(/C=C2/SC(NC(C)=O)=NC2=O)ccc1OCC(=O)O,0.5,-0.1,-1.2,2.2
CN1CCc2c(sc3c2C(=O)NC(c2ccc(O)c(O)c2)N3)C1 (configuration not stated),-0.1,-0.3,65.9*,-0.9
CC(C)n1nc(C(=O)NN)c2ccccc2c1=O,0.2,0.1,-7.1,51.4*
O=C(Cc1ccc(F)cc1)Nc1cc(-c2cn[nH]c2)ccn1,-0.2,0.3,-16.2,82.4*
COc1ccc(OC)c(Nc2cc(C)nc3ccc(OC)cc23)c1,0.2,-0.2,1.3,67.6*
